Values without a mark were called inactive. The source made the active and inactive calls.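 Rule for the calls: active = growth inhibition above 50% at the single 2 µM test dose, taken to imply half-maximal potency below 2 µM; inactive = the rest.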

This assay in a line: antimalarial activity against Dd2 strain (AID 2302).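 Note: 0% = DMSO untreated growth and 100% = chloroquine plus artemisinin killed control.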 The settings on record: P. falciparum Dd2 in RBCs, LDH growth readout, 72 h; at 2 µM; stronger effect = higher value.
In the case of `Cc1[nH]c(C)c(-c2ccc(-c3ccccc3F)nc2)c(=O)c1Br`, the growth inhibition was 97% (active).
As for `CC(=O)c1c(Cc2cccc(C(F)(F)F)c2)c[nH]c1C`, the figure is 92% (active).
As for `Cc1cc(NC2CCN(CC3CCCCC3)C2)nc(Nc2ccc(Br)cc2)n1` (centres undefined), the figure is 83% (active); as for `Cc1cccc2c(CON3C(N)=NC(N)=NC3(C)C)cccc12`, 94% (active); as for `CCC(CC)(Cc1ccccc1)NC(=O)[C@H](Cc1ccc(OC)c(OC)c1)Nc1ccc(C#N)c2ccccc12`, 69% (active).
As for `O=C(C=Cc1ccc(Cl)c(Cl)c1)NCCCCCN1CCC(CCNC(=O)/C=C/c2ccccc2)CC1`, the figure is 1%; as for `O=C(Nc1cccc(C(F)(F)F)c1)c1cccc(S(=O)(=O)NC2CCCN(CC3CCCCC3)C2)c1` (centres undefined), 15%; as for `Cc1cc(NC(=O)c2cc(Br)ccc2Cl)n(-c2nc(C)c(C)c(=O)[nH]2)n1`, 83% (active).
`CN(C(=O)/C=C/c1ccccc1F)C1CCN(CCCCCNC(=O)/C=C/c2ccc(Cl)c(Cl)c2)CC1`: the growth inhibition was 59% (active).
As for `CC1CN(Cc2ccc(-c3cccc(-c4nc5ccc(F)cc5[nH]4)c3)cc2)CC(C)O1` (centres undefined), the figure is 20%; as for `CC(C)C[C@@H](CNC[C@H](CC(C)C)NC(=O)OC(C)(C)C)NC(=O)OC(C)(C)C`, 58% (active); as for `CCNC(=O)N[C@@H]1CN[C@@H](C#Cc2cc3c(Nc4ccc(OCc5cccc(F)c5)c(Cl)c4)ncnc3s2)C1`, 27%.
Consider `CC(C)N1CCN(C(CN2CCN(CCCOc3ccc4ccccc4c3)CC2)c2ccc(F)cc2)CC1` (centres undefined), for which the growth inhibition was 91% (active).
For the compound `CN(C)C(=NCCCCCCN=C(NC(N)=NCc1ccc(Cl)c(Cl)c1)N(C)C)NC(N)=NCc1ccc(Cl)c(Cl)c1`, the growth inhibition is 99% (active).
As for `CCn1c2ccccc2c2cc(C=NNc3cc(C)nc4ccccc34)ccc21`, the figure is 97% (active).
As for `CS(=O)(=O)CCN(CCS(C)(=O)=O)Cc1ccc(-c2ccc3ncnc(Nc4ccc(OCc5cccc(F)c5)c(Cl)c4)c3c2)o1`, the figure is 27%.
As for `O=C(NC1CCCC1)c1ccc(N2CCC(NCc3cc4cc(Cl)ccc4[nH]3)CC2)cc1`, the figure is -10%.
Regarding `COc1ccccc1C1CCN(CCN2CCC(NC(=O)c3ccc(-c4ccc(C#N)cc4)cc3)CC2)CC1`, the growth inhibition is 42%.
Turning to `O=C(NC1CCN(Cc2ccc(F)cc2)CC1)c1ccc(-c2cccc(C(F)(F)F)c2)s1`, the growth inhibition is 11%.
As for `O=C(Nc1ccc(Br)cc1)N(CCN1CCOCC1)CC(O)COc1ccc(Cl)c(F)c1` (centres undefined), the figure is 30%; as for `NC(=O)c1ccc(NCC(=O)Nc2cccc(-c3cccc(-c4nc5ccc(C(F)(F)F)cc5[nH]4)c3)c2)cc1`, 41%.
As for `CC(=O)Nc1cccc(-c2cn(-c3ccc(OCc4cccc(F)c4)c(Cl)c3)c3ncncc23)c1`, the figure is 66% (active).
As for `CCCc1ccc(NC(=O)c2ccc(CN3CCCN(Cc4cccc(O)c4)CC3)cc2)cc1`, the figure is 63% (active).
As for `Cc1ccc(C)c(NC(=O)Nc2ccc(Nc3nc(C)cc(N4CCOCC4)n3)cc2)c1`, the growth inhibition was 48%.
